Most compounds without a hit are left out; they make up all but 7.3% or so of the library.
AmpC detergent = blocks E. coli AmpC beta-lactamase in detergent assay; AID 485294; Potency, µM (top dose mostly 114 µM), for the others: top-dose activity change, negative = inhibition, hits mostly inhibitors; 370,000 tested, 0.041% active; P00811; AmpC hydrolysis of nitrocefin, absorbance 480 nm, 0.01% Triton;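 further: potency means the concentration at half of the fitted maximal effect; 0% = no-compound wells and -100% = no-enzyme wells; nearly all actives have a fitted effect of over 25% in size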
Target sequence (P00811 whole entry, looked up): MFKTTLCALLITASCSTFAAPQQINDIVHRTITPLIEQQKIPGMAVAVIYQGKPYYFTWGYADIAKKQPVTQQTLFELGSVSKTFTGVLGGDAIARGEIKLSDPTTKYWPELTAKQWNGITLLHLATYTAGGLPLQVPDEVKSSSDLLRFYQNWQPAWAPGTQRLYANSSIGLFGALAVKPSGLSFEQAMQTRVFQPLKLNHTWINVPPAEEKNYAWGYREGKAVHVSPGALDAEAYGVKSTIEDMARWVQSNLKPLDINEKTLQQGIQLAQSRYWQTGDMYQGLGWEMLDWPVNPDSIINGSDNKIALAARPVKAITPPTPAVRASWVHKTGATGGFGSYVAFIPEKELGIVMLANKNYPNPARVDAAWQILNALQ
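AmpC (5.3 nM in the dispensed reagent) in 20 mM phosphate pH 7.0 with 0.01% (detergent screen) or 0.0001% Triton X-100 was preincubated with compounds for 15 min at room temperature. Nitrocefin was then added from an 800 uM solution, and hydrolysis was followed at 480 nm.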
HCV inhibitor = HCV inhibition; Huh7.5.1 HCVcc-Cre infection, luciferase reporter, 44 h; Potency, µM (highest dose often 41.8 µM), for the others: at the top dose activity change, negative = inhibition, usual class: inhibitors; 340,000 tested, 3.4% active; AID 651820; further: potency means the concentration at half of the fitted maximal effect
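Luciferase read-out (15 sec integration) after a 15 min room-temperature substrate step quantifies HCVcc-Cre infection. Cells, 1,000 per well, had compound added 4 h post-plating, then virus at ~0.5 moi, and were cultured 44 h.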
AmpC no deterg = inhibitors of E. coli AmpC beta-lactamase without detergent; P00811; AmpC nitrocefin hydrolysis, absorbance 480 nm, 0.0001% Triton; Potency, µM (highest dose often 57.1 µM), for the others: at the highest dose activity change, negative = inhibition, hits mostly inhibitors; 330,000 tested, 0.52% active; AID 485341;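 further: potency means the concentration at half of the fitted maximal effect; plate controls were no compound for no effect and no enzyme for full effect; nearly all actives have a fitted effect of over 20% in size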
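20 mM phosphate pH 7.0 + 0.01% (detergent screen) or 0.0001% Triton X-100; 5.3 nM AmpC reagent; cpd preinc 15 min RT; nitrocefin (800 uM stock) to start; A480 q20 s × 4 min; Activity was normalised to no-enzyme and no-compound control wells.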
HCMV inh = inhibitors of human cytomegalovirus | AID 1259415 | 410,000 tested, 4.5% active | activity change, negative = inhibition, % at 57.5 µM | HFF cells, HCMV-luciferase reporter, 72 h; stronger effect = lower value; in the data active means activity change below about -60%; inconclusive means no clear call, values can overlap the other calls; inactive means above about -39%
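Two-dose cell screen: HFF monolayers treated with compounds and infected with luciferase-expressing HCMV at 1 PFU/cell, 72 h at 37C, then lysed for luciferase measurement.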
FMDV inh = blocks foot and mouth disease virus. FMDV antiviral cell-based qHTS. Potency, µM (top dose mostly 57.9 µM), for the others: top-dose activity change, negative = inhibition, actives largely listed as inhibitors. 410,000 tested, 1.2% active; calls by dose curve; tested in HEK293T cells; further: read-out not given here; potency means the concentration at half of the fitted maximal effect; nearly all actives have a fitted effect of over 45% in size
Active calls of the source: *; ? = inconclusive; · = no result given. Unless noted, the call rests on the fitted dose curve; in most records, active means well fitted curve in the direction sought with a large enough effect; inconclusive means small, poorly fitted or top-dose-only effect, or another doubt; inactive means no such curve, though single readings can be large; an effect the other way counts as inactive or inconclusive. Unless noted, on the % scale 0 is the no-effect control and ±100 the full control effect.

SMILES	AmpC detergent	HCV inhibitor	AmpC no deterg	HCMV inh	FMDV inh
Cc1ncc(CO)c(/C=N/Nc2ccc(C(F)(F)F)cn2)c1O	0%	?	36%	-96*	6%
CN(C)C(=O)N1CCN(S(=O)(=O)c2ccc3ccccc3c2)CC1	?	?	30%	12	-14%
NC(=O)C1CCN(c2nc(-c3ccccc3Br)cs2)CC1	-12%	·	83%	-74*	67%
CC(C)(C)C(=O)CN1C(=O)NC(c2ccccc2)(c2ccccc2)C1=O	-11%	17%	-14%	6	3%
CCOc1cccc(CN2CCCC(C(=O)c3cc(Cl)ccc3OC)C2)c1O (stereo not drawn)	2%	?	64%	-17	23%
CN1C(=O)C(n2ccc3ccccc32)c2cccc(F)c21 (stereo not drawn)	·	·	·	8	·
COc1ccc(-c2csc3ncnc(NCCO)c23)cc1	?	?	-5%	-87*	?
CCN1CCN(c2ccc(N=Cc3ccccc3O)cc2)CC1	4%	18%	3%	41	-3%
CCCS(=O)(=O)NC(=O)C1(C)CCCN(C(=O)/C=C/c2ccccc2)C1 (stereo not drawn)	·	·	·	1	-7%
COc1ccccc1CC(=O)Nc1sc2c(c1C(N)=O)CCCC2	-12%	20µM*	-33%	48	-14%
Cc1ccc(N(C)C(=O)c2noc3c2CCCCC3)cc1C	17%	·	·	-39	8%
CC(=O)Nc1ccc(-c2ccnc3c2CC(C(=O)Nc2cccc(N(C)C)c2)O3)cc1 (stereo not drawn)	·	·	·	0	-15%
O=C1NC[C@H](CCCCN2C[C@H](Cc3ccc(O)cc3)N(CC3CCCCC3)C(=O)C2=O)N(Cc2ccccc2)C1=O	·	·	·	-75*	-18%
O=C(CC(Nc1ccccc1)C(=O)O)c1ccccc1 (stereo not drawn)	?	2%	-27%	44	19%
COc1cccc(OC)c1OCCN1CCC(C(=O)NC(c2ccc3c(c2)OCO3)c2ccccn2)CC1 (stereo not drawn)	·	·	·	-61*	-6%
O=C(CSCc1nc2ccccc2[nH]1)N1CCN(c2cccc(Cl)c2)CC1	?	-4%	32%	-27	35µM*
O=S(=O)(NC(=NCc1ccccc1)c1ccccc1)c1ccc(Br)cc1	0%	-2%	-9%	?	23%
COc1ccc(-c2nnc(NC(=O)c3ccc(F)cc3)o2)cc1	?	?	22µM*	?	0%
CNC(=O)c1cccc(NC(=O)c2cc(-c3ccccc3)nc3c2cnn3C(C)C)c1	-4%	3.2µM*	93%	-8	?
CCOC(=O)N1CCN(C(=S)NC(=O)c2cccc(OC)c2)CC1	·	16%	-12%	26	-7%
COc1cc(/C=C/C(=O)c2ccc(Cl)s2)cc(OC)c1O	-12%	13µM*	33%	·	13µM*
O=C(CNC(=O)c1ccco1)N=Nc1c(O)n(CCc2ccccc2)c2ccccc12	-3%	?	-47%	-84*	-24%
ON=C1c2ccccc2-c2ccc(O)cc21	·	?	·	-30	38%
O=C(c1ccc2c(c1)N(Cc1ccccc1)C(=O)c1ccccc1S2=O)N1CCC(Cc2ccccc2)CC1 (stereo not drawn)	18%	·	·	-76*	?
CN(CC(=O)Nc1cccc(S(=O)(=O)N2CCCC2)c1)CC(=O)Nc1ccc(Cl)c(C(F)(F)F)c1	-3%	18µM*	40%	-64*	-22%
SMILES	AmpC detergent	HCV inhibitor	AmpC no deterg	HCMV inh	FMDV inh
CC(=O)Nc1ccc(C(=O)COC(=O)CCN2C(=O)C3CC=CCC3C2=O)cc1 (stereo not drawn)	4%	-1%	-7%	8	40%
O=C(NCCNC1CCC(c2ccccc2)CC1)c1cccs1 (stereo not drawn)	-4%	?	-2%	-99*	-13%
COCCC(=O)N1CCc2ccc(NC(=O)c3ccc(C(F)(F)F)cc3)cc2C1	?	10µM*	48%	-65*	?
O=C(N/N=C/c1cn(-c2ccccc2)nc1-c1cc2ccccc2o1)c1c[nH]c2ccccc12	-1%	11µM*	-33%	64	9%
COc1ccc(Cl)cc1C(=O)C1CCCN(Cc2cnc(N3CCOCC3)s2)C1 (stereo not drawn)	9%	?	168%	?	?
O=C(C1CCN(S(=O)(=O)c2cccs2)CC1)N1CCCC(C(F)(F)F)C1 (stereo not drawn)	-7%	18%	16%	-98*	-19%
COc1nnc(-c2ccc(N3CCCCC3)c(NC(=O)c3ccc(C)cc3)c2)c2ccccc12	1%	·	·	5	-22%
Cc1cc(C(=O)CSc2nc(N)cc(=O)[nH]2)c(C)n1CC1CCCO1 (stereo not drawn)	·	?	4%	-9	?
COCCCNC(=O)c1sc2nc(C)c(C(=O)Nc3ccc(C)cc3C)c(-c3ccc(Cl)cc3)c2c1N	-5%	·	·	16	?
COCCCNC(=O)c1oc2ccc(S(=O)(=O)N3CCOCC3)cc2c1C	-6%	9%	14%	-16	0%
CCOC(=O)N1CCN(c2cc(=O)n(-c3ccc(Br)cc3)c(=O)[nH]2)CC1	?	21%	0.56µM*	5	-16%
CC(=O)N1c2ccc(S(=O)(=O)NCC3CCC(C(=O)NCc4ccco4)CC3)cc2CC1C (stereo not drawn)	2%	-6%	4%	-8	9%
Cc1ccc(S(=O)(=O)N2CCOCC2)cc1C(=O)N(C)CCOc1ccc(Cl)cc1	6%	?	182%	-33	?
CCN(CC(=O)Nc1ccccc1SC)Cc1nc2ccccc2c(=O)[nH]1	4%	11µM*	-8%	19	-24%
CCN(c1ccccc1)S(=O)(=O)c1ccc(C(=O)NCC(c2ccccc2OC)N2CCCC2)cc1 (stereo not drawn)	·	25µM*	·	-8	-16%
COc1cc(NC(=O)c2ccccn2)cc(OC)c1OC	-1%	7%	-8%	-33	6%
Cc1ccccc1C(=O)N1CCCCC1CCN1CCCCC1 (stereo not drawn)	15%	·	·	-20	-9%
CC(C)Oc1ccc(C(CCN)C2CCCCC2)cc1 (stereo not drawn)	5%	?	65%	-99*	-25%
CCn1cc(C=C2C(=O)N(C)C(=O)N(C)C2=O)c2ccccc21	-17%	14%	-15%	33	-25%
COc1cc(C2CC(c3cccs3)=NN2C(=O)CCl)ccc1OC(F)F (stereo not drawn)	4%	11µM*	-10%	-97*	16µM*
CC(Sc1nc(-c2ccc(F)cc2)cs1)C(=O)N1c2ccccc2CC1C (stereo not drawn)	?	22µM*	-49%	-9	?
O=C(NCCCN1CCOCC1)c1ccc(Cl)c(S(=O)(=O)N2CCCCCC2)c1	?	?	37%	-81*	-21%
CCCc1cc(=O)[nH]c(SCC(=O)Nc2oc(C)c3c(C)n[nH]c(=O)c23)n1	-15%	12%	-7%	0	-19%
O=C(NC1CCCCC1)N(Cc1cc2cc3c(cc2[nH]c1=O)OCCO3)C1CCCCC1	?	11µM*	-13%	-80*	-3%
CC1CCN(S(=O)(=O)c2ccc(NC(=O)C3CSC4(C)CCC(=O)N34)cc2)CC1 (stereo not drawn)	?	?	14µM*	-12	-7%
CC(=O)N1CCN2C(=O)C1CCCC(=O)c1cc(C(C)C)ccc12 (stereo not drawn)	?	20%	-39%	-67*	19%
O=C(/C=C/c1ccc2c(c1)OCO2)Nc1nc(-c2ccccc2)cs1	1%	6.3µM*	-40%	?	14µM*

Screens (PubChem)
